Source: PubChem BioAssay
The list is not random: actives were taken first. Their share in the collection is about 10%.
FLuc inh: blocks purified firefly luciferase enzyme activity. 76,000 tested, 2.5% active. AID 1347043. purified P. pyralis luciferase, luminescence, biochemical. Potency, µM (top dose mostly 115 µM), most hits filed as inhibitors. P08659; note: nearly all actives have a fitted effect of over 65% in size
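FLuc 10nM, D-luciferin 10uM, ATP 10uM, Mg acetate 10mM, Tris acetate pH 7.5, Tween/BSA; cpd qHTS; enzyme added last; CCD luminescence.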
3T3 cytotox: kills NIH 3T3 cells; NIH 3T3 viability, CellTiter-Glo ATP luminescence, 48-72 h; Potency, µM (doses to about 96.7 µM), without a hit: top-dose activity change, negative = cytotoxicity, most hits filed as inhibitors; 94,000 tested, 4.3% active; note: nearly all actives have a fitted effect of over 55% in size
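First NIH 3T3 cells are plated at 400 cells/well; next compound is pinned in; then plates incubate 48 or 72 hr at 37 °C; finally CellTiter-Glo is added and luminescence read after 10 min.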
HEK293 tox: HEK 293 cell cytotoxicity; HEK 293 viability, ATP luminescence (CellTiter-Glo), 48-72 h; Potency, µM (top dose mostly 115 µM), for the others: at the highest dose activity change, negative = cytotoxicity, hits mostly inhibitors; 94,000 tested, 6.6% active; AID 1345083; note: nearly all actives have a fitted effect of over 60% in size
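Cells seeded first (HEK 293, 250 cells/well), then compound added by pintool. Incubation ran 48 or 72 hr at 37 degree Celsius. CellTiter-Glo was added and luminescence imaged after 10 min at room temperature.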
NPR1 antag: blocks ANP-stimulated signaling of human Npr1 receptor. P16066. HEK293 hNpr1 GloSensor cGMP, ANP-stimulated luminescence. Potency, µM (highest dose often 46.3 µM), without a hit: top-dose activity change, negative = inhibition, usual class: inhibitors. 76,000 tested, 1.6% active. AID 1347048; calls by dose curve; note: nearly all actives have a fitted effect of over 60% in size
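HEK293 cells stably expressing human Npr1 and cGMP GloSensor pGS-40F, loaded 2 h with 2% GloSensor reagent, given compound 30 min at room temperature. Luminescence read before and 20 min after 0.1 nM hNppA.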
GPT2 inhibitor: inhibitors of human GPT2 alanine aminotransferase | 100,000 tested, 0.25% active | Q8TD30 | Recombinant GPT2, coupled pyruvate oxidase/HRP Amplex Red fluorescence | Potency, µM (top dose mostly 57.7 µM), for the others: at the highest dose activity change, negative = inhibition, hits mostly inhibitors; note: nearly all actives have a fitted effect of over 60% in size
Target sequence (Q8TD30 whole entry, looked up): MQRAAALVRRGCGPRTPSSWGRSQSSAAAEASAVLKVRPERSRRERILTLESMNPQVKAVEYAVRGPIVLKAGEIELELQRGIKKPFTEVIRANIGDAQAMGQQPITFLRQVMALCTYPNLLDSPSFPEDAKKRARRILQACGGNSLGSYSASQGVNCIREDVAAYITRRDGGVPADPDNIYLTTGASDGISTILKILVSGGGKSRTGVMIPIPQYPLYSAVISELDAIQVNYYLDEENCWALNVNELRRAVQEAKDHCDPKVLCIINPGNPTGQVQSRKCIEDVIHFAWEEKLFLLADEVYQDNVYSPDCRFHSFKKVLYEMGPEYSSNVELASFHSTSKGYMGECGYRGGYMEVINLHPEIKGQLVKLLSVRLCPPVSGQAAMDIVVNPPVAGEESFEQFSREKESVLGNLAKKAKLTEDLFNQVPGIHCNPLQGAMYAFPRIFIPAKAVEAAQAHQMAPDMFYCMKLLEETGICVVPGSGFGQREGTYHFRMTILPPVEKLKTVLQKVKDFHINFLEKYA
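Recombinant GPT2 (10ng/uL) with 250uM a-KG and 2mM L-alanine, 30 min at room temperature, in HEPES pH 7.5 buffer. Pyruvate detected by pyruvate oxidase/HRP/Amplex Red fluorescence after 30 min in the dark; AOA (50uM) as positive control.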
* marks the source's active call; other numbers are inactive results; i = inactive; ? = inconclusive; . = no result shown; ! = not active in a repeat; [ ] = another dose, or the depositor's remark. Unless noted, calls come from the whole dose curve; as a rule, active = well fitted curve in the direction sought with a large enough effect; inconclusive = small, poorly fitted or top-dose-only effect, or another doubt; inactive = no such curve, though single readings can be large; an effect the other way counts as inactive or inconclusive. % is set by controls: 0 for no effect and ±100 for the full control effect; potency is the fitted concentration of half-maximal effect.

SMILES	FLuc inh	3T3 cytotox	HEK293 tox	NPR1 antag	GPT2 inhibitor
COc1ccc(-c2cc(N3CCCC(NC(=O)c4ccc(C)c(F)c4)C3)n[nH]2)cc1 (centres undefined)	i	?	?	-17.6%	i
Cc1ccc(NC(=O)N2CCCC(Cn3c(C4CC4)nc4cccnc43)C2)cc1 (centres undefined)	i	?	-11.7%	4.6%	4.6%
Cn1ncc2c(C(=O)NCc3cccc(C(F)(F)F)c3)cc(-c3ccsc3)nc21	.	?	28.2µM*	.	i
CCn1cc(-c2ccc(Cl)cc2)cc1C(=O)NCC(=O)OC	39.8µM*	?	-32.7%	2.3%	-3.4%
COc1ccccc1NC(=O)NCC1CCN(Cc2cccnc2)C1 (centres undefined)	i	-6.3%	-20.4%	-0.4%	-3.1%[11.5 µM]
CCc1cccc2c(C(CC(=O)NCCc3ccc(OC)c(OC)c3)c3cccc(OC)c3)c[nH]c12 (centres undefined)	i	?	25.1µM*	-14.7%	i
COc1cccc(-c2nc(-c3c(C)noc3C)cc3c2cc(C)n3CCN(C)C)c1OC	i	?	?	-11.5%[70.6 µM]	?
NC(=O)c1cccc(-c2cc3c(cn2)CN(Cc2ccncc2)CCN3)c1	?	?	-17.1%[172 µM]	-15.4%[70.6 µM]	4.5%[88.5 µM]
COc1ccc(C(=O)Nc2ncc(-c3cccc(N(C)C)c3)c3c2OCC3)cc1	?	?	100µM*	?	i
COc1ccc(-c2nc(C3CC3)nc3c2CN([S+](=O)([O-])c2ccccc2)CC3)cc1	.	17.8µM*	2.3%	.	2.8%
COCc1nc(-c2ccc(OC3CN(C(=O)c4ccc(OC)cc4)C3)cc2)no1	i	?	?	1.41µM*	4.9%
CCn1cc(-c2ccc(Cl)cc2)cc1C(=O)N1CCCN(C)CC1	i	17.8µM*	25.1µM*	-8.7%	i
O=C(NC1CCCC1)C1Cn2cccc2C(=O)N1Cc1cccnc1 (centres undefined)	i	1.9%	i	6.6%	i
C=CCNC(=O)[C@@H]1Cc2cn(CC=C)c3cccc(c23)[C@H](CC(C)C)N1	i	?	?	-1.9%[70.6 µM]	1.5%[88.5 µM]
O=C(CC1CC1)N1CCC(Oc2cnc3c(ccn3-c3cncnc3)c2)CC1	i	?	?	-2.4%[70.6 µM]	-9.5%[88.5 µM]
O=C(NCc1cccc(Cl)c1)c1nc2sccn2c1-c1cccc(C(F)(F)F)c1	.	?	?	.	i
COc1ccc(-c2noc([C@@H]3CCCN3C(=O)c3ccc(F)c(Cl)c3)n2)cc1OC	i	?	39.8µM*	2.9%	4.7%
O=C1OCC2(CCN(Cc3cccc(OC(F)(F)F)c3)C2)N1c1ccncc1 (centres undefined)	i	?	100µM*	6.7%[70.6 µM]	-2.3%[88.5 µM]
CN1CC(=O)N(c2ccccc2F)Cc2c(NC3CCNCC3)ncnc21	.	i	i	.	-7.5%
COc1ccc(-c2noc([C@@H]3C[C@H](NCc4ccc(F)cc4)CN3C)n2)cc1	63.1µM*	?	100µM*	-5.7%[70.6 µM]	2.9%[88.5 µM]
O=C(c1nc2cccnc2n(Cc2ccccc2)c1=O)N1CCN(Cc2ccccc2)CC1	.	-31.8%	?	.	-2.7%
Cc1noc(-c2cccc(OC3CN(C(=O)NC4CCCC4)C3)c2)n1	i	?	79.4µM*	-7.6%	i
Cc1cccc(OCC2(CNC(=O)c3cc(C)nn3C)C[C@@H](O)[C@@H](O)C2)n1 (some centres undefined)	i	-32.2%[138 µM]	-23.6%[172 µM]	-0.9%[70.6 µM]	i
N#Cc1cccc(CN2CCc3nc(C(=O)Nc4cccc(C(F)(F)F)c4)oc3CC2)c1	?	?	?	11.2µM*	-2.8%
CC1(CCCCc2ccccc2)COc2ccc(C(=O)NCc3cccnc3)cc2N1 (centres undefined)	i	?	?	-20.0%[70.6 µM]	-18.6%[88.5 µM]
SMILES	FLuc inh	3T3 cytotox	HEK293 tox	NPR1 antag	GPT2 inhibitor
CC(C)Cc1ccc(S(=O)(=O)N2CCCC(Cn3cnc4cccnc43)C2)cc1 (centres undefined)	i	?	44.7µM*	-22.3%	?
COc1ccc(F)cc1-c1ccc(CN2CCC(NC(=O)c3ccc(C)cc3)C2)cc1 (centres undefined)	.	39.8µM*	28.2µM*	.	.
CN1c2cc(C(=O)N3CCc4ccccc4C3)ccc2C(=O)N2CCCCC21 (centres undefined)	i	-15.2%	?	1.9%	?
O=C(CCc1c[nH]c2ccccc12)N1CCC[C@H](n2c(=O)n(CC3CC3)c3cccnc32)C1	i	?	79.4µM*	-2.7%	-9.1%
c1cc(-c2cc3c(ccn3Cc3ccncc3)c(N3CCOCC3)n2)c2cn[nH]c2c1	i	14.1µM*	89.1µM*	-17.7%[70.6 µM]	i
COc1cccc(-c2cnc([C@@H]3COCCN3Cc3ccc(NC(C)=O)cc3)[nH]2)c1	i	-19.1%[174 µM]	-0.3%[172 µM]	2.0%[70.6 µM]	i
CN1Cc2cccn2CC1CNC(=O)c1cccs1 (centres undefined)	i	-18.3%	-6.0%	3.7%	-4.2%
CN(CC1CCOCC1)C(=O)NCCc1ccccc1	?	i	5.5%	1.4%	i
COc1ccc(C(=O)Nc2ccc([C@H]3OCC(=O)N(Cc4nccn4C)[C@@H]3CO)cc2)cc1	39.8µM*	-15.9%	-18.3%	6.0%	2.4%
COCCO[C@H]1C(=O)N(C2CCN(C(=O)COc3ccccc3)CC2)[C@H]1c1ccncc1	i	-15.4%	-0.5%	8.4%	i
Cc1noc(C)c1-c1cc2c(cc(C)n2CCN(C)C)c(-c2cccnc2)n1	i	?	70.8µM*	-12.8%[70.6 µM]	-3.6%[88.5 µM]
COc1ccccc1-c1ccc(CN2CCCCC2C(=O)NCc2ccccc2)cc1 (centres undefined)	.	?	31.6µM*	.	.
CCOc1ccc(NC(=O)N2CCc3cc(OC)c(OC)cc3C2CNC(=O)C2CC2)cc1 (centres undefined)	i	-2.9%	i	5.5%	-19.7%
O=C(NCc1cccs1)C1CCCN(c2nccc(Nc3ccccc3F)n2)C1 (centres undefined)	.	?	?	.	-5.5%
Cc1ccc(-c2noc([C@@H]3Cc4nc[nH]c4CN3Cc3cccs3)n2)cc1	28.2µM*	79.4µM*	79.4µM*	-17.7%[70.6 µM]	-5.3%[88.5 µM]
Cc1noc(-c2ccc(OC3CN(C(=O)NC4CCCCC4)C3)cc2)n1	i	?	39.8µM*	?	i
CCN(CC)C(=O)CN1C(=O)C2(CCCCC2)C1c1ccccc1 (centres undefined)	.	-7.9%	-10.4%	.	i
Cc1ccccc1C(=O)N1CCC2(C1)C(=O)N(CCc1ccccc1)c1ccccc12 (centres undefined)	i	?	39.8µM*!	-1.6%	i
COCCOC1CCN(C(=O)c2cc(C)n(CCOC)c2C)CC1	20µM*	-8.5%	-8.7%	0.5%	i
COc1cccc(N2CCN(C(=O)C3CCN(c4cnc5nccnc5c4)CC3)CC2)c1	i	?	?	-22.9%	i
Cc1ccc(Nc2ccnc(N3CCC(N[S+](=O)([O-])c4ccc(C)cc4)CC3)n2)cc1	.	31.6µM*	?	.	i
COCc1cc(=O)n(CC(=O)NCc2cccc(OC)c2)c(N2CCOCC2)n1	i	-3.7%	-0.1%	-0.1%	i
